# In PubChem BioAssay AID504332 (National Center for Advancing Translational Sciences (NCATS), 2011):
# “And” between values parts separate entries of the source, which are not always exact repeats. Equal values may be shown once. Screen size: about 350,000 compounds; about 31,000 (8.9%) were called active. Entries that show only a call come without a potency. Inconclusive results (about 15%) are left out. Calls come from the whole dose curve; as a rule, active = well fitted inhibition curve with a large enough effect; inconclusive = small, poorly fitted or top-dose-only effect; inactive = no such curve, though single readings can be large or run the other way. Many of the other results were omitted from the sample, so actives are more common in it than they were. Some compounds were tested as several samples or in several runs, with calls that do not always agree.
# Target: Histone-lysine N-methyltransferase EHMT2 (Homo sapiens) (UniProt Q96KQ7)
# Sequence (Q96KQ7 913-1193 limits assumed): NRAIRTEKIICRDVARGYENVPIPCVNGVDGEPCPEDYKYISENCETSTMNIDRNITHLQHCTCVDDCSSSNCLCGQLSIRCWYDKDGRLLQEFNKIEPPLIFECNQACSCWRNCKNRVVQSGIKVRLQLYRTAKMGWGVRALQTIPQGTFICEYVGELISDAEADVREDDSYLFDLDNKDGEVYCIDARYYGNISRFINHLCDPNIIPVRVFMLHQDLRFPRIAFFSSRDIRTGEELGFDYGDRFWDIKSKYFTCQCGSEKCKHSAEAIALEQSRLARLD
# Test: qHTS Assay for Inhibitors of Histone Lysine Methyltransferase G9a; note: nearly all actives have a fitted effect of over 75% in size
# Settings: G9a H3K9 monomethylation, AlphaScreen, 2 h; series mostly up to 59 µM
# How it was run: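 Using a bead-based AlphaScreen, monomethylated H3K9 product from 2 h room-temperature reactions (G9a 20 nM, peptide 500 nM, SAM 20 uM) was detected with 0.5 ug/mL rabbit anti-H3K9me1 antibody.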
# Potency is the fitted concentration of half-maximal effect.
SMILES,Potency,"activity, negative = inhibition"
Nc1c(N(Cc2ccco2)C(=O)c2cccc(F)c2)c(=O)[nH]c(=O)n1Cc1ccccc1,–,-3.15% [at 12.7 µM] (inactive)
CCC(=O)N1CCc2cc(Br)cc(S(=O)(=O)CCC(=O)N3CCN(c4ccc(F)cc4)CC3)c21,inactive,–
CCN1N=C(c2ccccc2)CCC1=O,–,21.7% [at 0.501 µM] (inactive)
CN(C)c1ccc(NC(=O)CSc2n[nH]c(-c3ccco3)n2)cc1,44.7 µM (active),–
CCOc1cccc(CC(=O)N2CCc3c([nH]c4ccccc34)C2c2ccc(F)cc2)c1OCC (stereo not given),inactive,–
CCN(C(=O)Cn1cc(S(=O)(=O)N2CCN(c3ccccc3F)CC2)c2ccccc2c1=O)c1ccc(C)c(C)c1,inactive,–
Cn1nnnc1SCCCNCc1cccc(OCc2ccc(Cl)cc2)c1,inactive,–
COc1ccc(-n2c(=O)c3c(c4cc(OC)ccc4n3C)n(Cc3cccc(C)c3)c2=O)cc1,inactive,–
Cc1ccccc1OCCSc1nc2ccc(NC(=O)c3ccco3)cc2s1,inactive,–
COc1ccc(S(=O)(=O)N2CCOCC2)cc1NC(=O)COc1ccccc1,12.6 µM (active),–
Cc1ccc2nc(N3C(=O)C(O)=C(C(=O)c4ccco4)C3c3cccc(O)c3)sc2c1 (stereo not given),31.6 µM (active),–
CCc1ccccc1S(=O)(=O)Cc1ccc(C(=O)NCCc2ccccc2)o1,inactive,–
COC(CCN(C)C)(c1ccccc1)c1ccccc1,inactive,–
Cc1ccc(C(=O)Nc2ccc(OCc3cc(=O)n4c(C)csc4n3)cc2)cc1,inactive,–
O=C(CSC(=S)N1CCOCC1)c1ccccc1,7.08 µM (active),–
CCOC(CNC(=O)C(=O)NCC(c1ccco1)N1CCN(c2ccc(OC)cc2)CC1)OCC (stereo not given),79.4 µM (active),–
COc1ccc(N2C(=O)C3C(C2=O)C(C(=O)c2ccccc2)N2CCCC32)cc1 (stereo not given),10 µM (active),–
CCN(CC)c1ccc(NS(=O)(=O)c2cc(-c3cc(C)no3)ccc2C)c(C)c1,3.16 µM (active),–
CCCCc1ccc(NS(=O)(=O)c2cccc(C(=O)N3CCCN(C)CC3)c2)cc1,inactive,–
COc1ccc(C(=O)Nc2ccccc2C(=O)N/N=C/c2ccccc2OC)cc1,–,14.1% [at 0.501 µM] (inactive)
CC(=O)Oc1cccc(N2C(=O)CC(Nc3ccc(N4CCOCC4)cc3)C2=O)c1 (stereo not given),–,-45.5% [at 12.7 µM] (inactive)
O=C(CCC1CCCCC1)Nc1cc(C(F)(F)F)ccc1N1CCOCC1,inactive,–

SMILES,Potency,"activity, negative = inhibition"
CCOc1ccc(NC(=O)CC2C(=O)N(c3cccc(OC)c3)C(=O)N2C2CCCCC2)cc1 (stereo not given),inactive,–
O=C(NCc1ccco1)C1(c2ccc(Cl)cc2)CCCC1,inactive,–
CC(OC(=O)CCCOc1ccccc1)C(=O)Nc1ccc(Cl)cn1 (stereo not given),–,34.7% [at 102 µM] (inactive)
CCc1nc(-c2cc(S(=O)(=O)N3CCN(c4ccc(OC)cc4)CC3)ccc2OC)no1,0.631 µM (active),–
CC1Cc2ccccc2N1C(=O)CSc1nnc(-c2ccc(S(=O)(=O)N3CCCC3)cc2)n1C (stereo not given),inactive,–
Cc1cccc(C(=O)Nc2ccc(Oc3cnccn3)cc2)c1,–,-1.31% [at 2.33 µM] (inactive)
CCn1cc(NC(=O)Nc2ccc(OC)c(OC)c2)c(C(N)=O)n1,25.1 µM (active),–
COc1ccc(CNC(=O)Cc2coc3ccc(C(C)C)cc23)cc1,inactive,–
O=C(/C=C/c1ccc([N+](=O)[O-])o1)NNC(=O)c1ccc(F)cc1,inactive,–
CO/N=C(\C(=O)N[C@@H]1C(=O)N2C(C(=O)O)=C(COC(C)=O)CS[C@H]12)c1csc(N)n1 (stereo in doubt),inactive and 44.7 µM (active),–
CC(=O)Nc1nc2ccccc2n1Cc1ccc(C)cc1,inactive,–
O=C(CSc1nc2ccccc2[nH]1)N/N=C/C=C\c1ccccc1[N+](=O)[O-],inactive,–
CCCN(CCC)CCCNC(=O)Cn1ncc2c3ccccc3n(Cc3ccccc3)c2c1=O,inactive,–
Cc1ccc(C)c(OCC(=O)NNC(=O)C2CCC2)c1,–,-2.65% [at 12.7 µM] (inactive)
Cc1cccc(CC(=O)N2CC(=O)Nc3ccc(F)cc3C2c2ccccc2)c1 (stereo not given),inactive,–
CCc1nnc(NC(=O)/C=C/c2ccc(C)o2)s1,inactive,–
COc1ccccc1CNC(=O)COn1nnc2ccc(S(=O)(=O)N3CCOCC3)cc21,inactive,–
C=CCn1c(SCC(=O)NCc2ccccc2)nnc1-c1cc(Br)ccc1O,10 µM (active),–
CCCn1c2ccccc2c2cnn(CC(=O)N3CCCC(C(=O)OCC)C3)c(=O)c21 (stereo not given),inactive,–
CCNC(=O)c1cccc(NC(=O)C2CC(=O)N(CCc3ccccc3)C2)c1 (stereo not given),–,8.14% [at 0.501 µM] (inactive)
O=C(Nc1ccccc1)C1CCN(C(=O)c2ccc(Br)cc2)CC1,–,-4.25% [at 102 µM] (inactive)
Cc1cc(Nc2ccc(C(=O)N3CCCCC3)cc2)c2cccc(C)c2n1,–,-10.5% [at 102 µM] (inactive)

SMILES,Potency,"activity, negative = inhibition"
CC1CCN(C(=O)COC(=O)CCC(=O)c2cccs2)CC1,inactive,–
CN(C)S(=O)(=O)N1CCN(c2ccc([N+](=O)[O-])cc2)CC1,inactive,–
CN(NS(=O)(=O)c1cccs1)c1ncc(C(F)(F)F)cc1Cl,inactive,–
O=c1cc(CCl)nc2scc(-c3ccccc3)n12,50.1 µM (active),–
O=C(N/N=C/c1ccc2c(c1)OCO2)c1ccc(Cn2cc([N+](=O)[O-])cn2)o1,inactive,–
N#CC1=C(N)Oc2c(sc3ccccc23)C1c1ccco1 (stereo not given),39.8 µM (active),–
COc1ccc2c(c1OC)C(=O)OC2c1c(O)nc(SC)n(-c2ccccc2)c1=O (stereo not given),–,4.51% [at 12.7 µM] (inactive)
CC(=O)c1ccc(S(=O)(=O)NCCC(=O)N2CCN(c3ccccn3)CC2)cc1,–,-0.0681% [at 12.7 µM] (inactive)
NS(=O)(=O)c1ccc(CNC(=O)c2cccc(Oc3ccccc3)c2)cc1,inactive,–
Cc1cccc(-c2nc(SCC(=O)Nc3cc(C)on3)c3c(=O)n(C)c(=O)n(C)c3n2)c1,inactive,–
Cc1cc2oc(=O)cc(CN3CCN(Cc4ccccc4)CC3)c2cc1C,inactive,–
COCCSc1nnc(NC(=O)CCS(=O)(=O)Cc2ccccc2)s1,–,15.9% [at 102 µM] (inactive)
COc1ccc(C(=O)/C=C/c2ccc(OC3CSC3)cc2)cc1,inactive,–
CC(C)Sc1oc(-c2cccs2)nc1S(=O)(=O)c1ccc(Cl)cc1,inactive,–
CCOc1ccc(C(=O)NCCCN2CCCC2=O)cc1,inactive,–
O=C(Nc1cccc(F)c1)NC1CCCCCCC1,inactive,–
CCOc1ccccc1CNC(=O)c1ccc2c(c1)nc1n2CCC(C)C1 (stereo not given),inactive,–
CCN1C(=O)c2cccc3c(N)ccc1c23,39.8 µM (active),–
Cc1cc(C)cc(NC(=S)NCc2ccc(F)cc2)c1,inactive,–
Fc1cccc(-n2ncc3c2ncn2nc(-c4ccccc4Cl)nc32)c1,inactive,–
COc1cc(OC)c(C(=O)OCC(=O)N2CC(=O)Nc3ccccc32)cc1OC,inactive,–
